Structures are written as SMILES. “And” between values parts separate entries of the source, which are not always exact repeats. Identical values can stand only once. Compounds without any hit were thinned out: in the full panel of roughly 83,000, 20% have a hit.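 Single-concentration screen, 48 h exposure, 96-well plates. Endpoint: percent growth. Below 10 = active.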 The source made the active and inactive calls.

Consider 37 molecules from PubChem BioAssay (NCI).

The subject of the assay is IGROV1 ovarian. The assay is described as follows: NCI-60 one-dose screen, 48 h (100 = growth as untreated, 0 = no growth, -100 = all killed). The following applies: 10 µM unless noted.
As for `CCOC(=O)C1C(C=C(C)C)C1(C)C` (configuration not stated), the growth was 120% (inactive).

For the molecule `O=C/C=C/c1ccco1`, the growth was 106% (inactive).

Consider `Cn1cc(-c2csc(-c3cn(CCCCN4CCOCC4)c4ccc(F)cc34)n2)c2cccnc21`, for which the growth is 65.4% (inactive).

Consider `CC(=O)Nc1nc2c(s1)C1=CC[C@H]3[C@@H]4CC[C@H](OC(C)=O)[C@@]4(C)CC[C@@H]3[C@@]1(C)CC2`, for which the growth is 62.5% (inactive).

Consider `C[C@]12CC[C@H](O)C[C@@H]1CC[C@@H]1[C@@H]2CC[C@]2(C)OC(=O)CC[C@@H]12`, for which the growth was 93.1% (inactive).

In the case of `C[C@]12CCc3sc(Nc4ccc(O)cc4)nc3C1=CC[C@@H]1[C@@H]2CC[C@]2(C)C(=O)CC[C@@H]12`, the growth was 13.1% (inactive).

As for `O=C(O)C(Br)CBr` (configuration not stated), the growth is 104% (inactive).

`Cc1cc[c-]cc1.Fc1c[c-]c(-c2ccccn2)c(F)c1.N#CCC[PH+](CCC#N)c1ccccc1.[Pt+2]`: the growth is 30.2% (inactive).

As for `O=P(O)(Nc1ccccc1)Nc1ccccc1`, the growth is 90.6% (inactive).

Turning to `Cc1cc(N(CCCl)CCCl)ccc1C=Nc1ccc(-c2csc(-c3ccccc3)n2)cc1`, the growth was 93.2% (inactive).

With `Oc1ccccc1C=NCCN=Cc1ccccc1O`, the growth was 118% (inactive).

Regarding `COC12CC3(C)C(C4=CC(=O)OC4)CCC3(O)C3CCC4=CC(=O)CCC4(CO1)C32` (configuration not stated), the growth is 98.6% (inactive).

For `CC12CCC3C(CCC4CC(O)CCC43C)C1CCC2=O` (configuration not stated), the growth was 38.9% (inactive).

As to `COc1cc(-c2ccc(N)c(OC)c2)ccc1N`, the growth was 120% (inactive).

Consider `COc1ccn(C)c(=O)c1C#N`, for which the growth is 98.7% (inactive).

Turning to `CCCCCCCCCCCCCCCC[N+](C)(C)Cc1ccccc1`, the growth is -71.5% (active) and -87.3% (active).

In the case of `Cc1nc2ccccc2c(=O)n1-c1ccccc1F`, the growth was 111% (inactive).

As for `C[C@]12CC[C@H]3[C@@H](C[C@@H]4SC(Nc5ccccc5)=N[C@@]45C/C(=N/O)CC[C@]35C)[C@@H]1CCC2=O`, the growth is 88.4% (inactive).

In the case of `N#CCN(CC#N)[N+](=O)[O-]`, the growth was 121% (inactive).

In the case of `O=C(O)c1ccccc1N(CCO)CCCl`, the growth was 88.6% (inactive).

`O=[N+]([O-])c1cc(Cl)c(Cl)cc1Cl`: the growth was 111% (inactive) and 109% (inactive).

In the case of `CN1[C@@H](CC(=O)c2ccccc2)CCC[C@H]1CC(=O)c1ccccc1`, the growth was 26.5% (inactive).

In the case of `O=Cc1cn(Cc2ccccc2)c2ccccc12`, the growth is -21.4% (active).

As to `OCCN=Cc1c[nH]c2ccccc12`, the growth was 104% (inactive).

Take `C=CC[PH+](c1ccccc1)c1ccccc1.C=CC[PH+](c1ccccc1)c1ccccc1.[Pt+2].[S-]c1nc2ccccc2[nH]1.[S-]c1nc2ccccc2[nH]1`: the growth is -23.4% (active).

For the molecule `O=NN1CCCCC1`, the growth was 116% (inactive).

Take `COC(=O)C1=CCCN(C)C1`: the growth is 102% (inactive) and 145% (inactive).

Turning to `CC[C@H](C)[C@H](NC(=O)[C@H]1CCCCN1C)C(=O)N(C)[C@H](C[C@@H](OC(C)=O)c1cccc(C(=O)N[C@@H](Cc2ccccc2)C[C@H](C)C(=O)OC)n1)C(C)C`, the growth is 29% (inactive).

As for `CC1(C)CN=C(NN=C(/C=C/c2ccc(C(F)(F)F)cc2)/C=C/c2ccc(C(F)(F)F)cc2)NC1`, the growth was 22% (inactive).

`Cc1ccc(P(=O)(O)O)cc1`: the growth was 111% (inactive).

Regarding `Nc1ccc2c(c1)Cc1cc(N)ccc1-2`, the growth is 83.2% (inactive).

Regarding `N#CCCc1ccccc1`, the growth was 103% (inactive).

Take `CNC(=O)O/N=C(\SC)C(=O)N(C)C`: the growth is 110% (inactive).

For `CCC1(CCSC#N)C(=O)NC(=O)NC1=O`, the growth is 104% (inactive).

As for `Oc1ccccc1C=NCCN=Cc1ccccc1O.[Fe]`, the growth is 71.2% (inactive).

In the case of `CCCCCCCCCCCCCCCC[N+](C)(C)C`, the growth was -64% (active) and -56.6% (active).

As to `C[N+]1(C)CCCC1c1cccnc1` (configuration not stated), the growth was 115% (inactive).
